Results: PubChem BioAssay (Tox21)
Several values for one entry are separate records, joined by “and”; a condition that tells them apart may be missing. Equal values may be shown once. Inconclusive results are not listed. A call without a number means that no potency is given here. Some compounds were tested as several samples or in several runs, with calls that do not always agree. Activity calls are given as the source filed them. The call rests on the fitted dose curve; in most records, active means well fitted activation curve with a large enough effect in the repeat runs; inconclusive means weak or mixed curves; inactive means flat fitted curve, though single readings scatter.

Assay: A CellTox Green Cytotoxicity Assay to monitor cytotoxicity in HepG2 cells - 32 hour (AID 1224883); further: nearly all actives have a fitted effect of over 50% in size
Conditions: CellTox Green fluorescence; series mostly up to 76.8 µM; cytotoxicity increase: at the top concentration
From the text: National Center for Advancing Translational Sciences [NCATS]
NIH Chemical Genomics Center [NCGC]
U.S. Environmental Protection Agency [EPA]
National Institutes of Environmental Health Sciences [NIEHS]
National Toxicology Program [NTP]
Cell-based models are critical for drug discovery. Determining the natural cytotoxic effects resulting from test compounds is an essential research activity. A CellTox Green Cytotoxicity Assay to monitor cytotoxicity in real time of continues cell culture during 40 hours of the compound treatment was used to screen Tox21 10K library compounds in HepG2 cells. CellTox Green Cytotoxicity Assay is a nonlytic, homogeneous, biofluorescent method to measure cytotoxicity in cell culture after experimental manipulation. The assay system uses a proprietary asymmetric cyanine dye that is excluded from viable cells but preferentially stains the dead cell's DNA. […] Viable cells produce no appreciable increases in fluorescence. Therefore, the fluorescence signal produced by the binding interaction with dead cell DNA is proportional to cytotoxicity.
The mixture of HepG2 cell suspension and reagents were dispensed at 600cells/6 ul/well in 1536-well tissue culture treated black solid bottom plates using a Multidrop dispenser. After the assay plates were incubated at a 37 C/5% CO2 incubator for 5 hours, 23 nL of compounds dissolved in DMSO, positive and negative controls was transferred to the assay plate by a pintool work station. The plates were incubated at 37 C for 40 hours. The fluorescence intensity were measured at 0h, 8h, 16h, 24h, 32h and 40h time points using ViewLux plate reader during compound treatment.
Potency means the concentration at half of the fitted maximal effect.

Question: With Nc1ccc([N+](=O)[O-])cc1O as the compound, how does the “cytotoxicity increase” value read?
Answer: -4.43% (inactive)

Question: For COc1ccc(OC(F)(F)F)cc1CN[C@H]1CCCN[C@H]1c1ccccc1, which Potency is on record?
Answer: 49 µM (active)

Question: For CNNCc1ccc(C(=O)NC(C)C)cc1, which Potency is on record?
Answer: 24.5 µM (active) and 19.5 µM (active)

Question: With F[B-](F)(F)F as the compound, how does the Potency read?
Answer: inactive

Question: With CC1(C)O[C@@H]2C[C@H]3[C@@H]4CCC5=CC(=O)C=C[C@]5(C)[C@@]4(F)[C@@H](O)C[C@]3(C)[C@]2(C(=O)CO)O1 as the compound, how does the Potency read?
Answer: inactive

Question: With CN1CCc2cccc3c2[C@H]1Cc1ccc(O)c(O)c1-3 as the compound, how does the Potency read?
Answer: inactive

Question: Which Potency does the source give for NC(CO)(CO)CO here?
Answer: inactive

Question: Which Potency does the source give for Nc1c2c(nc3ccccc13)CCCC2 here?
Answer: inactive

Question: For O=S1(=O)OC(c2ccc(O)cc2)(c2ccc(O)cc2)c2ccccc21, which Potency is on record?
Answer: inactive

Question: For COc1ccc(CN(CCN(C)C)c2ccccn2)cc1, which Potency is on record?
Answer: inactive

Question: With O=C1OC2(c3ccccc31)c1cc(Br)c(O)c(Br)c1Oc1c2cc(Br)c(O)c1Br as the compound, how does the Potency read?
Answer: 5.58 µM (active) and 14.2 µM (active) and 23.9 µM (active)

Question: Which Potency does the source give for CC(=O)C(=O)O here?
Answer: inactive

Question: For O=C1NC(=O)C(c2ccccc2)(c2ccccc2)N1, which Potency is on record?
Answer: inactive and 21.3 µM (active)

Question: With Nc1c(N=Nc2ccc(-c3ccc(N=Nc4cc(S(=O)(=O)O)c5ccccc5c4N)cc3)cc2)cc(S(=O)(=O)O)c2ccccc12 as the compound, how does the “cytotoxicity increase” value read?
Answer: -73.2% (inactive)

Question: Which Potency does the source give for NC(=O)c1cccnc1 here?
Answer: inactive

Question: With Oc1ccccc1 as the compound, how does the Potency read?
Answer: inactive

Question: Which Potency does the source give for CCOC(N)=O here?
Answer: inactive

Question: For CCCCNC(=O)NS(=O)(=O)c1ccc(C)cc1, which Potency is on record?
Answer: inactive

Question: Which Potency does the source give for CCCC[P+](CCCC)(CCCC)CCCC here?
Answer: inactive

Question: For Cc1ncc([N+](=O)[O-])n1C, which Potency is on record?
Answer: inactive

Question: Which Potency does the source give for O=C(O)c1ccccc1 here?
Answer: inactive

Question: For Cc1ccc(S(=O)(=O)O)cc1, which Potency is on record?
Answer: inactive

Question: With Nc1ccc(S(N)(=O)=O)cc1 as the compound, how does the Potency read?
Answer: inactive

Question: For CN(C)CCOC(c1ccccc1)c1ccccc1, which Potency is on record?
Answer: inactive

Question: With Cc1cc(=O)oc2cc(O)ccc12 as the compound, how does the Potency read?
Answer: inactive

Question: For CS(=O)(=O)OCCCCOS(C)(=O)=O, which Potency is on record?
Answer: inactive

Question: With CC(=O)CCC(=O)O as the compound, how does the Potency read?
Answer: inactive

Question: Which Potency does the source give for O=C1O[C@H]([C@@H](O)CO)C(O)=C1O here?
Answer: inactive

Question: Which Potency does the source give for CCOc1ccc(NC(C)=O)cc1 here?
Answer: inactive

Question: With CC(O)(P(=O)(O)O)P(=O)(O)O as the compound, how does the Potency read?
Answer: inactive

Question: For CC(=O)CC(c1ccccc1)c1c(O)c2ccccc2oc1=O (stereo not given), which Potency is on record?
Answer: inactive

Question: For CCCCC1(COC(=O)CCC(=O)O)C(=O)N(c2ccccc2)N(c2ccccc2)C1=O, which Potency is on record?
Answer: inactive

Question: For Cc1cn([C@H]2C=C[C@@H](CO)O2)c(=O)[nH]c1=O, which Potency is on record?
Answer: inactive

Question: With NS(=O)(=O)O as the compound, how does the Potency read?
Answer: inactive

Question: For NC(=O)n1c(O)c(C(=O)c2cccs2)c2cc(Cl)ccc21, which “cytotoxicity increase” value is on record?
Answer: 4.44% [at 35.3 µM] (inactive)

Question: Which Potency does the source give for CC/C(=C(\c1ccccc1)c1ccc(OCCN(C)C)cc1)c1ccccc1 here?
Answer: 43.6 µM (active) [middle of 5 runs]

Question: With C1CCC(C(CC2CCCCN2)C2CCCCC2)CC1 (stereo not given) as the compound, how does the Potency read?
Answer: 5.35 µM (active)

Question: For CN1[C@@H]2CC(OC(=O)[C@H](CO)c3ccccc3)C[C@H]1[C@@H]1O[C@@H]12 (stereo not given in full), which Potency is on record?
Answer: inactive

Question: With C1=CC2C3C=CC(C3)C2C1 (stereo not given) as the compound, how does the “cytotoxicity increase” value read?
Answer: -5.56% (inactive)

Question: Which Potency does the source give for C=C(C)C(=O)OCC(C)O (stereo not given) here?
Answer: inactive
